Measurements reported in PubChem BioAssay (NCI).
Compounds without any hit were thinned out: in the full panel of roughly 79,000, 15% have a hit. The source made the active and inactive calls. No stated cut-off is given here; in the data, active means growth inhibition above about 70%; inactive means the rest. Where a SMILES comes first, the peptide text is derived from it. [ ]: non-standard residue; d: D form. The star is where a group is joined. ONb = O=[N+]([O-])c1ccc(CO*)cc1; AllylGly = C=CC[CH](N)C(=O)O; Boc = CC(C)(C)OC(=O)*

Experiments:
[1] = NCI Yeast Anticancer Drug Screen. Data for the rad50 strain (AID 155);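 further: 0% = growth of vehicle-only cultures of the same strain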; conditions: S. cerevisiae rad50 strain growth inhibition; at 50.0 µM; stronger effect = higher value
Procedure, shortened: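 Relative growth inhibition (compound vs vehicle) was measured in yeast with a defined repair-gene alteration.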

[2] = NCI Yeast Anticancer Drug Screen. Data for the mec2-1 strain (AID 157); conditions: S. cerevisiae mec2-1 strain, at 50.0 µM, stronger effect = higher value
Procedure, shortened: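 Growth inhibition is read against vehicle-treated controls after compound exposure of the mec2-1 yeast strain, which is defective in DNA damage repair or cell cycle control.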

[3] = NCI Yeast Anticancer Drug Screen. Data for the sgs1 mgt1 strain (AID 161);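 further: 0% = growth of cultures given vehicle only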; conditions: S. cerevisiae sgs1 mgt1 strain, at 50.0 µM, stronger effect = higher value
Procedure, shortened: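 Compounds are added to genetically altered yeast, and growth is compared with cultures given vehicle alone to give percent inhibition.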

[4] = NCI Yeast Anticancer Drug Screen. Data for the cln2 rad14 strain (AID 165);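 further: 0% = growth equal to vehicle treated cultures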; conditions: S. cerevisiae cln2 rad14 strain, at 50.0 µM, stronger effect = higher value
Procedure, shortened: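 Growth inhibition, relative to vehicle-treated controls, is the read-out. The test organism is a yeast strain with defined genetic alterations, cln2 rad14.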

[5] = NCI Yeast Anticancer Drug Screen. Data for the bub3 strain (AID 167); conditions: S. cerevisiae bub3 mutant strain, at 50.0 µM, stronger effect = higher value
Procedure, shortened: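 Screening used yeast with an engineered genetic alteration affecting cell cycle control. Compound-exposed cultures were compared with vehicle cultures, and reduced growth was taken as inhibition.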

[6] = NCI Yeast Anticancer Drug Screen. Data for the mlh1 rad18 strain (AID 175); conditions: S. cerevisiae mlh1 rad18 strain growth inhibition; at 50.0 µM; stronger effect = higher value
Procedure, shortened: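 Cells of a genetically altered yeast strain, deficient in DNA damage repair, were treated with compound. Their growth was then compared with that of vehicle-treated cultures to give inhibition.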

Measured: growth inhibition

CCCOc1nc(N)c2cnn(C3CCCCO3)c2n1 (stereo not given)
inactive: [1] -14.9% | [2] -25.5% | [3] 8.05% | [4] 16.1% | [5] 14.2% | [6] -9.25%

Clc1ccc2ccccc2n1
inactive: [1] 15.1% | [2] -1.65% | [3] -6.4% | [4] -23.1% | [5] 9.8% | [6] -8.15%

CCC(=O)NCCCCC1CCCC[N+]1(C)C (stereo not given)
inactive: [1] -0.65% | [2] -11.9% | [3] 7.45% | [4] -14.4% | [5] -2% | [6] -15.8%

c1ncn(Sn2cncn2)n1
inactive: [1] -13.2% | [2] -6.9% | [3] -4.25% | [4] -23.8% | [5] -5.9% | [6] -0.85%

CN(C)c1nc2oc(-c3ccccc3)c(-c3ccccc3)c2c2nnnn12
inactive: [1] 12% | [2] 8.05% | [3] 2.65% | [4] 15.8% | [5] 1.65% | [6] -11.9%

COCn1cnc2c(=O)n(-c3ccc(OC)cc3)c(=S)n(-c3ccc(OC)cc3)c21
inactive: [1] 21.1% | [2] -13.7% | [3] -28.9% | [4] -2.65% | [5] -21.4% | [6] -53.1%

N#CCCC1(CCC#N)CCc2ccccc2C1=O
inactive: [1] 26.6% | [2] 1.2% | [3] 24.6% | [4] 25.9% | [5] 8.1% | [6] 40%

CCOC(=O)C1=C(C)N(NC(N)=O)C2(N)N(NC(N)=O)C(C)=C(C(=O)OCC)C12C#N (stereo not given)
inactive: [1] -6.95% | [2] 21.9% | [3] 17.6% | [4] 4.3% | [5] 10.6% | [6] -12.1%

Nc1ccc2c(c1)CC1CC(=O)NN=C21 (stereo not given)
inactive: [1] 29.5% | [2] 9.95% | [3] 9.4% | [4] 3.35% | [5] -3.15% | [6] -22.2%

N=C(Oc1ccccc1)c1ccccc1
inactive: [1] -1.95% | [2] -22.3% | [3] -12.6% | [4] -28.7% | [5] -13.1% | [6] 6.45%

Cc1ccc(-n2c(O)c(N=Nc3ccccc3)c(=O)n(-c3ccccc3)c2=S)cc1
inactive: [1] 20.1% | [2] -15.7% | [3] 51.4% | [4] -30.7% | [5] -9.2% | [6] -9.85%

CC(C)(c1ccc(C(=O)O)cc1)c1ccc(C(=O)O)cc1
inactive: [1] -1.65% | [2] 5.05% | [3] -1.1% | [4] -5.7% | [5] -14.5% | [6] -9.15%

CCCC(CNC(C)=O)(c1ccccc1)C1CCCCC1 (stereo not given)
inactive: [1] -10.7% | [2] 6.9% | [3] 3.15% | [4] 27.9% | [5] 11.2% | [6] 16.1%

NC(=O)C(O)(c1ccc(Br)cc1)C(Cl)Cl (stereo not given)
inactive: [1] 4.65% | [2] 3.05% | [3] -5.55% | [4] 9.05% | [5] 11.6% | [6] 5.95%

C=CCC(NC(=O)OC(C)(C)C)C(=O)NC(CCC(=O)OCc1ccc([N+](=O)[O-])cc1)C(N)=O (stereo not given) (Boc-[AllylGly]-Glu(ONb)-NH2; configuration not given here)
inactive: [1] -7.75% | [2] -36.7% | [3] -20.1% | [4] 9.25% | [5] -2.35% | [6] -9.2%

C[N+](C)(C)C1CC([N+](C)(C)C)C2c3ccccc3C21 (stereo not given)
inactive: [1] -15.2% | [2] 23.1% | [3] 1.95% | [4] -9.05% | [5] -3.35% | [6] 3.9%

O=C(N/N=C/c1ccc(Cl)cc1)c1ccccc1NC(=O)C1CC1
inactive: [1] -3.85% | [2] -14.2% | [3] 28% | [4] -23.6% | [5] 11.8% | [6] 33.2%

CN(C(=O)c1ccncc1)c1ccccc1
inactive: [1] -11.4% | [2] -33.1% | [3] -14.1% | [4] 3.85% | [5] -31.1% | [6] 8.5%

CCOC(=O)C1CC1OCc1ccccc1 (stereo not given)
inactive: [1] -0.2% | [2] 11.7% | [3] 4.9% | [4] -15.9% | [5] 4% | [6] 5.3%

Cc1cc[n+](Cc2ccccc2Cl)c(C)c1
inactive: [1] 19% | [2] 2.25% | [3] 14% | [4] -4.15% | [5] 2.05% | [6] 4.9%

O=c1c2cc3c(=O)n(O)c(=O)c3cc2c(=O)n1O
inactive: [1] 12.4% | [2] -18.2% | [3] -9.45% | [4] 6.75% | [5] 3.25% | [6] -90.4%

CCC1C(C)(C)c2cc(C)c(C(C)=O)cc2C1(C)C (stereo not given)
inactive: [1] -8.1% | [2] -8.75% | [3] 7.15% | [4] -49.5% | [5] 25.6% | [6] -3.75%

COc1ccc(C(O)c2ccccn2)cc1 (stereo not given)
inactive: [1] -13.1% | [2] -35.9% | [3] -24% | [4] -34.8% | [5] -62.7% | [6] -18.7%

COc1ccc(C2=NNC(=O)OC2c2ccccc2)cc1 (stereo not given)
inactive: [1] 29.1% | [2] 16.9% | [3] 28.2% | [4] -29.6% | [5] 26.3% | [6] 28.9%

CN(C)CCOC(=O)COc1ccc(Cl)cc1
inactive: [1] -10.2% | [2] 26.6% | [3] 9.9% | [4] 38% | [5] 28.9% | [6] 21.4%

NC(Cc1ccccc1)=NCC(=O)O
inactive: [1] -40.5% | [2] -7.9% | [3] -29.4% | [4] -79.9% | [5] -19.7% | [6] -25.2%

BrCCCCCCCCCBr
inactive: [1] 9.75% | [2] -3.35% | [3] 1.05% | [4] 12.9% | [5] -16.6% | [6] 29.1%

Cc1cc(C)[n+](C)c(/C=C\c2ccccc2Cl)n1
inactive: [1] 5.2% | [2] -1.7% | [3] 10.6% | [4] 15.2% | [5] -2.5% | [6] 22.1%

CN=c1ncc2nc(-c3ccccc3)c(-c3ccccc3)n(C)c-2n1
inactive: [1] -8.2% | [2] -5.9% | [3] -7.45% | [4] -42% | [5] -3.85% | [6] -24.4%

CCOC(=O)C1CC=CCC1C(=O)OCC (stereo not given)
inactive: [1] -5.25% | [2] -7.5% | [3] 0.5% | [4] 2.55% | [5] 1.3% | [6] -19.5%

Cc1cc(=O)oc2c1ccc1occc(=O)c12
inactive: [1] -16.6% | [2] 10.4% | [3] -10.3% | [4] 4.95% | [5] 11.9% | [6] -11%

COc1cc2[nH]c(-c3ccccc3)cc(=O)c2c(OC)c1OC
inactive: [1] -11.3% | [2] -3.65% | [3] -8% | [4] 0.25% | [5] 8.85% | [6] 3.35%

CCOC(=O)N1OC2C=CC1CC2 (stereo not given)
inactive: [1] -7.45% | [2] -9.45% | [3] -12.1% | [4] 11.8% | [5] 3.45% | [6] 15.1%

O=C(Nc1cccc(Cl)c1)Sc1c(Cl)c(Cl)c(Cl)c(Cl)c1Cl
inactive: [1] 24.4% | [2] 17.3% | [3] 26.4% | [4] 29.2% | [5] 7.3% | [6] 34.8%

CC1C2CC(C/C2=N/O)C1(C)C (stereo not given)
inactive: [1] 19.7% | [2] 19.1% | [3] 36.5% | [4] 29.1% | [5] 11.3% | [6] 21.6%

CCN(CC)CCC(=O)O[C@H]1CC[C@H](CC(C)[C@H]2CC(=O)C(C)C=C(C)[C@H](OC(=O)CCN(CC)CC)C(OC)C(=O)[C@@H](C)CC(C)/C=C/C=C/C=C(C)C(OC)CC3CC[C@H](C)[C@](O)(O3)C(=O)C(=O)N3CCCCC3C(=O)O2)CC1OC (stereo not given in full)
active: [1] 89.6% | [2] 91.8% | [3] 92.8% | [4] 89.3% | [5] 91.5% | [6] 86.5%

Cc1nc(C(N)=O)c(=O)[nH]c1C
inactive: [1] 2.25% | [2] 2.3% | [3] 8% | [4] -22.9% | [5] 2.65% | [6] 13.7%

Cc1ccc(S(=O)(=O)OCC(c2ccc(Cl)cc2)c2ccccc2Cl)cc1 (stereo not given)
inactive: [1] 14.6% | [2] 1.9% | [3] 3.6% | [4] 11.4% | [5] -1.15% | [6] 1.85%

O=C(O)CCc1nc[nH]c1[N+](=O)[O-]
inactive: [1] -33.3% | [2] -10.6% | [3] -7.55% | [4] -44.9% | [5] 11.1% | [6] 8.1%

Clc1ccccc1C1N2CCCCC2[C@@H]2c3[nH]c4ccccc4c3CCN12 (stereo not given in full)
inactive: [1] -14.8% | [2] -1.35% | [3] 9.25% | [4] 9.25% | [5] 12.6% | [6] 2.4%
